Test results published in PubChem BioAssay (NCATS).
Records with an inconclusive call do not appear. Active and inactive are the calls of the source. Calls follow the shape of the dose curve; as a rule, active = well fitted cell-killing curve with a large enough effect; inconclusive = small, poorly fitted or top-dose-only effect, or effect the other way; inactive = flat fitted curve, though single readings scatter.

Key:
Assay in all cases: Primary qHTS to identify gynecologic anti-cancer compounds using libraries of approved drugs and bioactive compounds (AID 1345084); also: nearly all actives have a fitted effect of over 55% in size
Conditions in all cases: Gynecologic cancer cell panel viability, ATPlite luminescence, 48 h; series mostly up to 57.5 µM
[1] = test system: PA-1
Summary of the method: (§1)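 Cell viability after 48 h drug treatment, ATPlite luminescence readout; five doses.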

[2] = test system: SKOV3
Summary of the method: as §1

[3] = test system: Tov-21-G
Summary of the method: as §1

[4] = test system: Tov112D
Summary of the method: as §1
% is scaled to controls: 0 for no effect and ±100 for the full control effect; potency is read from the fitted curve at half-maximal effect.

COC1CC(O[C@H]2CC[C@@]3(C)C(=CCC4C3C(O)[C@@H](O)[C@]3(C)[C@@H](C(C)=O)CC[C@]43O)C2)OC(C)C1OC1CC(OC)C(OC2OC(C)C(O)C(O)C2O)C(C)O1 (some centres undefined)
inactive: activity change, negative = cytotoxicity [1] -3.19% [at 11.6 µM] | activity change, negative = cytotoxicity [2] -4.29% [at 11.6 µM] | activity change, negative = cytotoxicity [3] -7.27% [at 11.6 µM] | activity change, negative = cytotoxicity [4] 3.02% [at 11.6 µM]

CC(C)(C)c1cc(C(C)(C)C)c2c(c1)C(O)(C(F)(F)F)C(=O)O2 (centres undefined)
inactive: Potency [1] | Potency [2] | Potency [3] | Potency [4]

C=C(CO)C(=O)O[C@H]1C/C(C)=C/CC/C(CO)=C/[C@H]2OC(=O)C(=C)[C@H]12
inactive: Potency [1] | Potency [2] | Potency [3] | Potency [4]

COc1cc(CCNCc2ccccc2O)c(OC)cc1C#N
inactive: Potency [1] | Potency [2] | Potency [3] | Potency [4]

CCOc1ccccc1-n1c(C(C)N2CCN(C(=O)COc3ccc(Cl)cc3)CC2)nc2ccccc2c1=O (centres undefined)
inactive: Potency [1] | Potency [2]
active: Potency [3] 6310 nM

C/C=C(\C)C(=O)OC1CC2C(CC=C3CC(OC4CC(OC)C(OC5CC(OC)C(OC6OC(C)C(OC7OC(CO)C(O)C(O)C7O)C(OC)C6O)C(C)O5)C(C)O4)CCC32C)C2(O)CCC(C(C)=O)C12C (centres undefined)
inactive: activity change, negative = cytotoxicity [1] -3.75% [at 11.6 µM] | activity change, negative = cytotoxicity [2] 18.2% [at 11.6 µM] | activity change, negative = cytotoxicity [3] 3.39% [at 11.6 µM] | activity change, negative = cytotoxicity [4] 3.97% [at 11.6 µM]

COc1ccccc1CN[C@H]1C2CCN(CC2)[C@H]1C(c1ccccc1)c1ccccc1
inactive: Potency [1] | Potency [2] | Potency [3] | Potency [4]

O=C(N1CCOCC1)N1CCN(c2ccc(Cl)cc2)CC1
inactive: Potency [1] | Potency [2] | Potency [3] | Potency [4]

CC(CCc1ccc(O)cc1)O[C@@H]1O[C@H](CO[C@H]2OC[C@](O)(CO)[C@H]2O)[C@@H](O)[C@H](O)[C@H]1O (some centres undefined)
inactive: Potency [1] | Potency [2] | Potency [3] | Potency [4]

C[C@@]12C[C@@H](c3ccoc3)OC(=O)C1CC[C@]1(C)[C@H]2[C@H]2C=C[C@]1(O)C(=O)O2 (some centres undefined)
inactive: Potency [1] | Potency [2] | Potency [3] | Potency [4]

C[C@@]1(C(=O)O)CC[C@]2(C)CC[C@]3(C)C4=CC(=O)c5cc(O)c(O)cc5[C@]4(C)CC[C@@]3(C)[C@@H]2C1
inactive: Potency [1] | Potency [2] | Potency [3] | Potency [4]

COC1=CC(=O)O[C@@H](CCc2ccccc2)C1
inactive: Potency [1] | Potency [2] | Potency [3] | Potency [4]

CCC(C)(C#N)O[C@@H]1O[C@H](CO)[C@@H](O)[C@H](O)[C@H]1O (some centres undefined)
inactive: Potency [1] | Potency [2] | Potency [3] | Potency [4]

Clc1ccc(OCC2=NCCN2)cc1Cl
inactive: Potency [1] | Potency [2] | Potency [3] | Potency [4]

COC(=O)C1(C)CCC(O)C2(C)c3c(O)cc(C(C)C)cc3C(O)C(OC(C)=O)C12 (centres undefined)
inactive: Potency [1] | Potency [2] | Potency [3] | Potency [4]

C[C@H]1O[C@@H](O[C@H]2C[C@@H](O)[C@]3(CO)C4C(CC[C@]3(O)C2)[C@@]2(O)CC[C@H](C3=CC(=O)OC3)[C@@]2(C)C[C@H]4O)[C@@H](O)[C@@H](O)[C@H]1O (some centres undefined)
active: Potency [1] 562 nM | Potency [2] 224 nM | Potency [3] 178 nM | Potency [4] 112 nM

CC(=O)OC12C(O)C(C)C3(O)C4C=C(C)C(=O)C4CC(CO)=CC3C1C2(C)C (centres undefined)
inactive: Potency [1] | Potency [2] | Potency [3] | Potency [4]

CN1CCCC1CCOC(c1cc2nccc(C(=O)O)c2[nH]1)c1ccccc1Cl (centres undefined)
inactive: Potency [1] | Potency [2] | Potency [3] | Potency [4]

COC(=O)[C@@]12C(=O)C(C)C(=O)[C@]1(C)C(C)=C[C@H]1[C@]3(C=O)CC[C@H](OC(C)=O)C(C)(C)[C@H]3CC[C@@]12C (some centres undefined)
inactive: Potency [1] | Potency [2] | Potency [3] | Potency [4]

CC12CCC3C(CCC4(O)CC(O)CCC34C=O)C1(O)CCC2C1=CC(=O)OC1 (centres undefined)
active: Potency [1] 1120 nM | Potency [2] 1580 nM | Potency [3] 708 nM | Potency [4] 355 nM

COC(=O)C12C(=O)C(C)(O)C(=O)C1(C)C(C)=CC1C34CCC(OC3=O)C(C)(CO)C4CCC12C (centres undefined)
inactive: Potency [1] | Potency [2] | Potency [3] | Potency [4]

COc1c(C(C)C)cc2c(c1O)[C@@]1(C(=O)O)CCCC(C)(C)C1CC2 (some centres undefined)
inactive: Potency [1] | Potency [2] | Potency [3] | Potency [4]

C=C1[C@@H]2CC[C@@]3(C)[C@H](c4ccoc4)OC(=O)C[C@]13O[C@H]1CC(=O)C(C)(C)[C@H](C(OC(C)=O)C(=O)OC)[C@]12C (some centres undefined)
inactive: Potency [1] | Potency [2] | Potency [3] | Potency [4]

OC1(c2ccc(Cl)cc2)c2ccccc2C2=NCCN21 (centres undefined)
inactive: Potency [1] | Potency [2] | Potency [3] | Potency [4]

C/C=C(\C)C(=O)OC1C(C)OC(OC2C(C)OC(OC3CCC4(C)C(=CCC5C4CCC4(C)C(C(C)OC6OC(COC7OC(CO)C(O)C(O)C7O)C(O)C(O)C6O)CCC54O)C3)CC2OC)C(O)C1OC (centres undefined)
inactive: activity change, negative = cytotoxicity [1] 9.3% [at 11.6 µM] | activity change, negative = cytotoxicity [2] -10% [at 11.6 µM] | activity change, negative = cytotoxicity [3] 3.11% [at 11.6 µM] | activity change, negative = cytotoxicity [4] -0.387% [at 11.6 µM]

CN1[C@@H]2CC[C@H]1CC(OC(=O)C1C=Nc3ccccc31)C2 (some centres undefined)
inactive: Potency [1] | Potency [2] | Potency [3] | Potency [4]

CN[C@H]1[C@H](O)[C@H](O[C@@H]2[C@@H](O)[C@H](O[C@H]3O[C@H]([C@H](C)O)[C@@H](O)[C@H](O)[C@H]3N)[C@@H](N)C[C@H]2N)OC[C@@]1(C)O
inactive: Potency [1] | Potency [2] | Potency [3] | Potency [4]

C[C@@H]1C(=O)O[C@H]2[C@H](O)[C@@]34[C@@H]5OC(=O)[C@@]3(O[C@@H]3OC(=O)[C@@H](O)[C@@]34[C@H](C(C)(C)C)[C@H]5O)[C@@]12O
inactive: Potency [1] | Potency [2] | Potency [3] | Potency [4]

CC1C/C=C/C(O)C(O)CC/C=C/c2cc(O)cc(O)c2C(=O)O1 (centres undefined)
inactive: Potency [1] | Potency [2] | Potency [3] | Potency [4]

C=CC(C)(O)CC/C=C(\C)C(=O)O[C@H]1[C@H](O)[C@@H](CO)O[C@@H](OC(=O)[C@]23CCC(C)(C)CC2C2=CCC4[C@@]5(C)CC[C@H](O[C@@H]6O[C@H](CO[C@@H]7OC[C@H](O)[C@H](O)[C@H]7O[C@@H]7OC[C@@H](O)[C@H](O)[C@H]7O)[C@@H](O)[C@H](O)[C@H]6O)C(C)(C)C5CC[C@@]4(C)[C@]2(C)CC3)[C@@H]1OC1OC(C)C(O[C@@H]2OC[C@@H](O)[C@H](O[C@@H]3OC[C@@H](O)[C@H](O)[C@H]3O)[C@H]2O)C(O)C1O (some centres undefined)
inactive: activity change, negative = cytotoxicity [1] 3.75% [at 6.55 µM] | activity change, negative = cytotoxicity [2] 0% [at 6.55 µM] | activity change, negative = cytotoxicity [3] 5.83% [at 6.55 µM] | activity change, negative = cytotoxicity [4] 1.17% [at 6.55 µM]

CCCCCOc1cc2c(cc1-c1cc(/C=C/C(=O)O)ccc1O)C(C)(C)CCC2(C)C
inactive: Potency [1] | Potency [2] | Potency [3] | Potency [4]

CC(=O)OC1CC(O)C2(C)C(CC(OC(C)=O)C3(C)C2CCC2(C)C(c4ccoc4)C(=O)C4OC423)C1(C)C (centres undefined)
inactive: Potency [1] | Potency [2] | Potency [3] | Potency [4]

CN1C(=O)N(c2ccc(C#N)c(C(F)(F)F)c2)C(=O)[C@]1(CO)c1ccccc1
inactive: Potency [1] | Potency [2] | Potency [3] | Potency [4]

CCC(C)(OC(C)=O)C(=O)O[C@H]1[C@H](OC(C)=O)C[C@@H]2[C@@](C)([C@@H]3C[C@H]4C=CO[C@H]4O3)[C@H](C)C[C@H](OC(C)=O)[C@@]2(COC(C)=O)[C@@]12CO2 (some centres undefined)
inactive: Potency [1] | Potency [2] | Potency [3] | Potency [4]

COC1CC(=O)C23C(=O)NC(CC(C)C)C2C(C)=C(C)C(OO)C3/C=C(\C)CCC(O)C1O (centres undefined)
inactive: Potency [1] | Potency [2] | Potency [3] | Potency [4]

COC1CC(O[C@H]2CC[C@]3(C=O)C4CC[C@]5(C)[C@@H](C6=CC(=O)OC6)CC[C@]5(O)[C@@H]4CC[C@]3(O)C2)OC(C)C1O[C@@H]1O[C@H](CO)[C@@H](O)[C@H](O)[C@H]1O (some centres undefined)
active: Potency [1] 316 nM | Potency [2] 447 nM | Potency [3] 141 nM | Potency [4] 100 nM

CC(C)(O)[C@H]1O[C@H]2CC[C@@]3(C)[C@@](O)(CC[C@H]4Cc5c([nH]c6ccccc56)[C@@]43C)C2=CC1=O
inactive: Potency [1] | Potency [2] | Potency [3] | Potency [4]

COCC1OC(=O)c2coc3c2C1(C)C1=C(C3=O)C2CCC(=O)C2(C)CC1O (centres undefined)
inactive: Potency [1] | Potency [2] | Potency [3] | Potency [4]

C=C(C)[C@H]1O[C@H]2CC[C@@]3(C)[C@@](O)(CC[C@H]4[C@@H]5OC(C)(C)[C@H]6C[C@@H]7C(=C)Cc8c(Cl)cc9[nH]c(c5c9c8[C@@]76O)[C@@]43C)[C@]23O[C@@H]3[C@H]1O
inactive: Potency [1] | Potency [2] | Potency [3] | Potency [4]

C[C@]12CC[C@@H](O)C[C@H]1CC[C@@H]1[C@@H]2CC[C@]2(C)C(=O)CC[C@@H]12
inactive: Potency [1] | Potency [2] | Potency [3] | Potency [4]

Oc1ccc2c3c1O[C@H]1[C@H](N(CCCl)CCCl)CC[C@@]4(O)[C@@H](C2)N(CC2CC2)CC[C@]314
inactive: activity change, negative = cytotoxicity [1] 6.51% [at 11.6 µM] | activity change, negative = cytotoxicity [2] 9.08% [at 11.6 µM] | activity change, negative = cytotoxicity [3] 6.96% [at 11.6 µM] | activity change, negative = cytotoxicity [4] 3.75% [at 11.6 µM]

C[C@@](O)(COc1ccc(C#N)cc1)C(=O)Nc1ccc(C#N)c(C(F)(F)F)c1
inactive: Potency [1] | Potency [2] | Potency [3] | Potency [4]

C[C@H]1C(=O)O[C@H]2[C@H](O)[C@]34C5OC(=O)[C@]3(O[C@@H]3OC(=O)[C@H](O)C34[C@H](C(C)(C)C)[C@H]5O)C12O (some centres undefined)
inactive: Potency [1] | Potency [2] | Potency [3] | Potency [4]

CC(C)=C1CC[C@]23CO[C@H](C2)[C@@](O)(C(=O)O)CCC13 (some centres undefined)
inactive: Potency [1] | Potency [2] | Potency [3] | Potency [4]

C=CC(C)(C)c1[nH]c2cccc3c2c1C[C@@H]1[C@@H]3[C@@H](OC(C)=O)[C@H](C)CN1C
inactive: Potency [1] | Potency [2] | Potency [3] | Potency [4]
